Rows were chosen to be rich in hits. Some 8.9% of all compounds tested hit in one or more screens of this group.
SW480 rerep – induces DNA re-replication in SW480 colon adenocarcinoma cells; actives 1.8% (n = 340,000); Potency, µM (series often up to 46.1 µM), inactives show at the top dose re-replication activation, actives largely listed as activators; SW480 DNA re-replication, Hoechst DNA content imaging, 48 h; AID 624297; note: potency is the fitted concentration of half-maximal effect; % of control where 0% means no effect; nearly all actives have a fitted effect of over 55% in size
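Hoechst fluorescence of nuclei (405 nm excitation, 500-530 nm emission) measured by plate-scanning imager after 48 hr compound exposure at 37 C; re-replication scored as increased number of nuclei with elevated intensity.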
D3 ag – D3 dopamine receptor (human) agonism. P35462. D3R DiscoveRx beta-arrestin cells, luminescence, 90 min. max activation, %. actives 0.58% (n = 410,000); in the data active = max activation above about 30%; note: 0% is about no effect
Target sequence (P35462 whole entry, looked up): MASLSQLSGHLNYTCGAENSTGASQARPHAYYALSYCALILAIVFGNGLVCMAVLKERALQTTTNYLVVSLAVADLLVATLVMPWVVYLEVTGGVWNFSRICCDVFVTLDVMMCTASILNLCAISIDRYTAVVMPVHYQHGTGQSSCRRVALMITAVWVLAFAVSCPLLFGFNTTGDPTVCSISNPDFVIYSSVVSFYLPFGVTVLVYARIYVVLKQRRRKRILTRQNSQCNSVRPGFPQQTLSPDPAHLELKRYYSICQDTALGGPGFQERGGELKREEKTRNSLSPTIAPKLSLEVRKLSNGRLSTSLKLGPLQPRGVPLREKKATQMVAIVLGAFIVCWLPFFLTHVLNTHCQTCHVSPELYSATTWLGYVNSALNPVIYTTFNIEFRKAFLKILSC
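Cells at 1500/well, incubated overnight, then treated with pinned compounds (dopamine as control) for 90 min at 37 degrees C. DiscoveRx reagent added for 30 - 60 minutes at room temperature; luminescence read.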
MCF10A rerep – induces DNA re-replication in MCF 10a normal breast cells. MCF 10A DNA re-replication, Hoechst nuclear intensity, 48 h. Potency, µM (highest dose often 46.1 µM), for the others: top-dose activity, positive = re-replication, hits mostly activators. actives 2.9% (n = 350,000); note: potency is the fitted concentration of half-maximal effect; % of control where 0% means no effect; nearly all actives have a fitted effect of over 50% in size
KB-3-1 cytotox – KB-3-1 parental cell cytotoxicity. actives 1.4% (n = 400,000). KB-3-1 viability, CellTiter-Glo ATP luminescence, 72 h. Potency, µM (doses to about 46.1 µM), most hits filed as cytotoxic; note: potency is the fitted concentration of half-maximal effect; % is set by controls: 0 for no effect and ±100 for the full control effect; nearly all actives have a fitted effect of over 60% in size
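Cells are dispensed, compounds pinned in, plates held at 37 °C for 72 h, then CellTiter-Glo is added and luminescence read after 10 minutes. Cell line: parental KB-3-1 in phenol-red-free DMEM, 10% FBS.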
KB-V1 cytotox – KB-V1 MDR subline cytotoxicity. KB-V1 MDR cells viability, CellTiter-Glo, 72 h. Potency, µM (doses to about 46.1 µM), most hits filed as cytotoxic. AID 1347076. actives 3.4% (n = 400,000); note: potency is the fitted concentration of half-maximal effect; % is set by controls: 0 for no effect and ±100 for the full control effect; nearly all actives have a fitted effect of over 60% in size
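In this primary screen, KB-V1 cells overexpressing P-gp are incubated with library compounds (lowest to highest concentration) for 72 h at 37 degrees C before a luminescent ATP viability read.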
D3 antag – antagonists of human D3 dopamine receptor; P35462; AID 652054; D3R cells, DiscoveRx beta-arrestin luminescence, antagonist mode; stronger effect = lower value; actives 2.5% (n = 360,000); max response, negative = inhibition, %; in the data active = max response below about -50%; inconclusive = no clear call, values can overlap the other calls; note: % is set by controls: 0 for no effect and ±100 for the full control effect
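Cells plated overnight at 1500 cells/well, then exposed to library compounds with dopamine controls for 90 minutes at 37 degrees C. DiscoveRx reagent added for 30–60 minutes at room temperature; luminescence read, quantitative HTS format.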
* = called active by the depositor; i = inactive; ? = inconclusive; nt = not tested or not shown; ! = repeats disagree; [ ] = dose if it differs, or a comment. Unless noted, calls come from the whole dose curve; as a rule, active = well fitted curve in the direction sought with a large enough effect; inconclusive = small, poorly fitted or top-dose-only effect, or another doubt; inactive = no such curve, though single readings can be large; an effect the other way counts as inactive or inconclusive.

SMILES	SW480 rerep	D3 ag	MCF10A rerep	KB-3-1 cytotox	KB-V1 cytotox	D3 antag
CC(C)CCC[C@@H](C)[C@H]1CC(=O)C2=C3CC[C@H]4C[C@@H](O)CC[C@]4(C)[C@H]3CC[C@@]21C	nt	-1	nt	nt	nt	nt
O=C(CSc1ccccc1C(=O)O)NCc1ccccc1	-1%	0	0%	i	i	-9
CCOC(=O)CCC(NC(=O)c1ccc(Nc2nc3ccccc3nc2C(=O)OCC)cc1)C(=O)OCC (configuration not stated)	7%	-3	15%	i	9.2µM*	1
CCSc1nnc(NS(=O)(=O)c2ccc(C)cc2)s1	0%	-1	-3%	i	i	15
CC(=O)NS(=O)(=O)c1ccc(NC(=O)c2ccc(Cl)cc2[N+](=O)[O-])cc1	-2%	4	3%	i	i	14
CC(C)(C)c1ccc(S(=O)(=O)c2cn(CC(=O)Nc3ccccc3)c3ccccc3c2=O)cc1	nt	-8	nt	i	i	nt
Cc1ccn2c(=O)cc(COc3ccc(NC(=O)COc4ccc(Cl)cc4)cc3)nc2c1	nt	2	nt	i	i	nt
Cc1c(C#N)c(NC(=O)COC(=O)c2cc(Cl)c3c(c2)OCCCO3)n(Cc2ccco2)c1C	nt	nt	nt	i	i	nt
COc1ccccc1OC(C)C(=O)Nc1c(C(=O)c2ccc(Cl)cc2)oc2ccccc12 (configuration not stated)	nt	3	nt	i	?	nt
COC(=O)COc1cccc2c(=O)n(CC(=O)N3CCCCC3)ccc12	0%	6	-3%	i	i	7
COC(=O)c1scc(-c2ccc(C)cc2)c1S(=O)(=O)N1CCN(c2ccccc2)CC1	nt	-10	nt	i	i	nt
CCOC(=O)N1CCN(C(=O)COc2cccc3c2CCN(Cc2cccc(C)c2)C3=O)CC1	2%	7	10%	i	18µM*	16
COc1cc(OC)cc(-c2nnc(NC(=O)CCS(=O)(=O)c3ccc(C)cc3)o2)c1	?	-1	4.6µM*	i	i	9
COc1ccc2nc(Nc3nc(CSc4ccc(C)cc4)cc(=O)[nH]3)nc(C)c2c1	-8%	5	7%[9.22 µM]	?	i	3
COc1ccccc1C(=O)Nc1nc2ccc(S(C)(=O)=O)cc2s1	-3%	0	?	i	5.8µM*	6
CC(=O)c1ccc2noc(-c3ccc(Cl)cc3)c2c1	16µM*	8	?	i	i	11
CC(=O)c1cccc(N(CC(=O)NC2CCCCC2)C(=O)Cn2nnc(-c3ccccc3)n2)c1	-1%	-6	4%	i	i	-8
COc1ccccc1C(=O)Nc1ccc2c(c1)CN(C(=O)CSC)CC2	?	-2	12µM*	26µM*	i	-6
CN1CCN(c2oc(-c3ccccc3)nc2S(=O)(=O)c2ccc(Br)cc2)CC1	?	-36	14%	nt	nt	-67*
Cc1c2c(n3c(nc4ccccc43)c1C#N)N(CCCN(C)C)CC2	9.2µM*	3	15µM*	i	?	9
O=C(COc1ccc2ccccc2c1)Nc1cccc(C(=O)Nc2ccccc2C(=O)O)c1	nt	-2	25%	i	i	35
CC(=O)Nc1nonc1-c1nc2ccccc2n1Cc1ccccc1	?	2	?	15µM*	16µM*	12
CN1CCc2cc3c(c4c2[C@H]1[C@H](O)c1ccccc1-4)OCO3	-11%[9.22 µM]	12	-27%	i	i	12
Cc1cc(C)c(C#N)c(SCC(=O)Nc2nnc(-c3ccccc3)s2)n1	1%	5	10µM*	i	i	11
O=C(/C=C/c1ccc([N+](=O)[O-])s1)N1CCCC1	12µM*	2	-1%	?	?	-2
SMILES	SW480 rerep	D3 ag	MCF10A rerep	KB-3-1 cytotox	KB-V1 cytotox	D3 antag
Cc1noc(C)c1COc1cccc(C(=O)OC(C)C(=O)Nc2ccc3c(c2)OCO3)c1 (configuration not stated)	?	8	15µM*	i	?	1
Nc1nc(NC2CC2)c2ncn([C@@H]3C=C[C@@H](CO)C3)c2n1	nt	6	nt	nt	nt	nt
Cc1c(Cl)cccc1NS(=O)(=O)c1cc2c(cc1Cl)CCC(=O)N2	nt	nt	nt	i	i	nt
CCOC(=O)c1c(-c2ccc(-c3ccccc3)cc2)csc1NC(=O)CCN1CCOCC1	23%	8	8.2µM*	?	i	69
Clc1ccc(Nc2nnc(Cc3ccncc3)c3ccccc23)cc1	8%	3	0%	nt	nt	nt
Cc1nn(-c2cc(N3CCCCC3)ccc2[N+](=O)[O-])c(=O)c2ccccc12	6%	-19	5%	i	i	?
O=C(NC(c1ccc(Cl)cc1)c1ccsc1)C1CCN(Cc2ccc(Oc3ccccc3)cc2)CC1 (configuration not stated)	nt	-18	nt	i	i	-64*
COc1ccccc1C(CNC(=O)CCNS(=O)(=O)c1ccc(Br)cc1)N1CCCC1 (configuration not stated)	6.5µM*	-18	-4%	i	i	-6
O=c1c2cc3c(cc2n(Cc2ccccc2)c(=O)n1Cc1nc(-c2ccccc2)no1)OCO3	nt	-6	nt	i	i	nt
O=C(NC(c1ccc(-c2ccccc2)cc1)c1cnccn1)C1CCN(Cc2ccc(Cl)c(Cl)c2)CC1 (configuration not stated)	nt	-14	nt	i	i	-57*
CC(=O)C1=C(O)C(=O)N(c2ccc(S(N)(=O)=O)cc2)C1c1ccc([N+](=O)[O-])cc1 (configuration not stated)	-2%[9.22 µM]	-12	2%	i	i	-81*
CN(CC(=O)NCCc1ccccc1)S(=O)(=O)c1ccc(Br)s1	-1%	-30	8%	i	?	-78*
COc1cc(C2C(C(=O)c3cc4ccccc4o3)=C(O)C(=O)N2c2cc(C)on2)cc(OC)c1OC (configuration not stated)	-4%	-4	?	i	i	-3
CC(=O)c1ccc2c(c1)C1C=CCC1C(c1ccncc1)N2 (configuration not stated)	-2%	2	-9%	?	23µM*	-11
COc1ccccc1C(=O)Nc1nnc(SCC(=O)NCc2ccco2)s1	21µM*	7	0%	i	i	7
O=C(/C=C/Nc1cccc(C(F)(F)F)c1)c1ccco1	4%	-3	2%	i	i	-4
Cc1nnc(Nc2ccc3c(c2)OCO3)c2ccccc12	2%	-8	15%	?	i	-63*
Cc1n[nH]c(C)c1N=Nc1ccc(Br)cc1	-14%	-1	?	16µM*	?	8
COc1cc(C(=O)OCC(=O)NCCC2=CCCCC2)cc(OC)c1OC	-2%	-5	15%	i	i	12
COc1ccc(C(=O)c2cc(C(C)=O)c(Nc3ccccc3)s2)cc1	?	8	-6%	?	16µM*	-11
Cc1[nH]nc2oc(=O)c(CCO)c(C)c12	16µM*	-3	?	i	i	-12
Cc1ccc(C)c(CSc2nc(-c3ccccc3F)nc3c2Cc2c(CO)cnc(C)c2O3)c1	nt	0	nt	i	i	nt
Cc1ccc(OCC(=O)c2cc(C)n(-c3cc(C)on3)c2C)c([N+](=O)[O-])n1	?	3	?	i	i	-7
CCOc1ccc2ccccc2c1C(=O)N1CCN(c2ccccc2)CC1	?	3	13µM*	23µM*	4.1µM*	16
CSCCC(NS(=O)(=O)c1ccc(Cl)cc1)C(=O)OCc1cccc(Cl)c1 (configuration not stated)	?	1	?	i	?	5
CCOCCc1nn2c(=O)cc(COC(=O)c3ccccc3Br)nc2s1	nt	-4	nt	i	i	nt
